Active and inactive are the calls of the source. Calls come from the whole dose curve; as a rule, active = well fitted curve in the direction sought with a large enough effect; inactive = no such curve, though single readings can be large or run the other way.
Assay: qHTS Assay for Agonists of the Relaxin Receptor RXFP1: V1B SAR
Conditions: HEK293 V1B cells, cAMP TR-FRET, 30 min; series mostly up to 78.1 µM; activation: at the top concentration
Excerpt: The relaxin hormone is involved in the variety of biological functions in normal tissues and diseases. The role of relaxin is well-established in female reproduction and parturition, mammary gland and endometrial development, maintenance of myometrial quiescence during pregnancy. Relaxin signaling through its G protein-coupled receptor (GPCR) RXFP1 results in ECM remodeling through regulation of collagen deposition, cell invasiveness, proliferation and overall tissue homeostasis. […] Recombinant human relaxin (rhRlx) is currently being tested in clinical trials as a protective agent in congestive heart failure, in treating severe preeclampsia, and as an anti-fibrotic agent in systemic sclerosis. Upon relaxin binding RXFP1 activation leads to the activation of adenylate cyclase (AC) via Gs. cAMP will activate PKA, which phosphorylates many signaling proteins. Thus, detection of cAMP increase is an easy and reliable indication of relaxin receptor activation. To screen for agonists of the relaxin receptor, a HEK293T cell line stably transfected with RXFP1 was used. RXFP1 activation was assayed by changes in cAMP levels as detected with a time-resolved fluorescence energy transfer (TR-FRET) cAMP detection kit. This assay measures activation of a cell expressing V1B, another GPCR targeted by relaxin, to determine the selectivity of compounds for RXFP1. NIH Chemical Genomics Center [NCGC] NIH Molecular Libraries Probe Production Centers Network [MLPCN] MLPCN Grant: R03 MH085705-01A1 Assay Submitter (PI): Alexander Agoulnik
This is a cell-based assay for cAMP second messenger response to screen for agonists of the RXFP2 receptor. The assay was conducted in the presence of a PDE4 inhibitor (Ro 20174). The cells were lysed and the cAMP levels were measured with a TR-FRET cAMP kit. Presence of cAMP in the cell lysate disrupts binding between the cryptate-labeled anti-cAMP and d2-labeled cAMP pair, leading to a decrease in the TR-FRET signal. Data were normalized to the controls for basal activity (buffer only) and 100% activity (29 nM porcine relaxin). The EC50 values were determined from concentration-response data modeled with the standard Hill equation 1536-well assay protocol for the HEK293 V1B cAMP assay: (1) Add 3 ul HEK293 RXFP2 cell culture. 2000 cells/well in DMEM/F12, 10% FBS, 1x Pen/Strep (dispensed offline with MultiDrop Combi). (2) Incubate 16-24 hr at 37C, 5% CO2. (3) Add 1 ul 400uM Ro20174 in DPBS, 0.05% BSA, 0.005% Tween 20. (3) Add 23 nl compounds in DMSO solution. Final concentration was 0.5 - 58 uM. (4) Incubate 30 min at 37C, 5% CO2. (5) Add 1 ul cAMP-d2 in lysis buffer (HTRF cAMP HiRange kit, CisBio). (6) Add 1 ul anti-cAMP antibody-cryptate in lysis buffer (HTRF cAMP HiRange kit, CisBio). (7) Incubate 30 min at room temperature. (6) Detect the assay plate in a ViewLux plate reader (PerkinElmer) with Ex=320 nm, Em1=615 nm and Em2=665 nm. Keywords: relaxin, RXFP1, RXFP2, G-protein coupled receptor, cAMP, agonist, high throughput screening, MLSMR, MLSCN, NIH Roadmap, qHTS and NCGC

activation, inactive:
O=C(Nc1cccc(-c2cccc(C(F)(F)F)c2)c1)c1ccccc1NC(=O)C1CCCCC1 2.41%
COCCOc1ccccc1C(=O)Nc1cccc(C(F)(F)F)c1 -3.76%
O=C(Nc1ccccc1C(=O)Nc1cccc(C(F)(F)F)c1)c1cccnc1 -5.19%
COCCNc1ccccc1C(=O)Nc1cccc(C(F)(F)F)c1 -6.16%
Cc1ccc(NC(=O)c2ccccc2NC(=O)C2CCCCC2)cc1 0.657%
CCOc1ccccc1C(=O)Nc1cccnc1C(=O)Nc1cccc(S(=O)(=O)C(F)(F)F)c1 -5.24%
O=C(Nc1cccc(F)c1)c1ccccc1NC(=O)C1CCCCC1 -4.78%
COc1ccccc1C(=O)Nc1ccccc1C(=O)N(C)c1cccc(C(F)(F)F)c1 -3.58%
CCCOc1ccccc1C(=O)Nc1ccccc1C(=O)Nc1cccc(S(=O)(=O)C(F)(F)F)c1 0.371%
O=C(Nc1cccc(-c2ccccc2C(F)(F)F)c1)c1ccccc1NC(=O)C1CCCCC1 3.89%
CCOc1ccccc1C(=O)Nc1ccccc1C(=O)Nc1cccc(C(F)(F)F)c1 7.36%
O=C(Nc1cccc(C(F)(F)F)c1)c1ccccc1NC(=O)C1CCCC1 -3.74%
O=C(NCc1cccc(C(F)(F)F)c1)c1ccccc1NC(=O)C1CCCCC1 -0.791%
CCSc1ccccc1C(=O)Nc1ccccc1C(=O)Nc1cccc(S(=O)(=O)C(F)(F)F)c1 -1.43%
COc1ccccc1C(=O)Nc1cccc(C(=O)Nc2cccc(C(F)(F)F)c2)c1 0.812%
O=C(Nc1cccc(Br)c1)c1ccccc1NC(=O)C1CCCCC1 1.94%
CCOc1ccccc1-c1nc2c(C(=O)Nc3cccc(S(=O)(=O)C(F)(F)F)c3)cccc2[nH]1 5.06%
COc1ccccc1Nc1ccccc1C(=O)Nc1cccc(C(F)(F)F)c1 -2.38%
COc1ccccc1C(=O)Nc1ccccc1C(=O)Nc1cccc(S(=O)(=O)C(F)(F)F)c1 -2.19%
CCOc1ccccc1C(=O)Nc1sccc1C(=O)Nc1cccc(S(=O)(=O)C(F)(F)F)c1 12.3%
O=C(Nc1cccc(SC(F)(F)F)c1)c1ccccc1NC(=O)C1CCCCC1 0.962%
CC(C)(C)c1cccc(NC(=O)c2ccccc2NC(=O)C2CCCCC2)c1 -3.36%
CCOc1ccccc1S(=O)(=O)Nc1ccccc1C(=O)Nc1cccc(S(=O)(=O)C(F)(F)F)c1 4.37%
COc1ccccc1C(=O)Nc1ccccc1C(=O)Nc1cccc(C(F)(F)F)c1 -4.34%
O=C(Nc1ccc(C(F)(F)F)cc1)c1ccccc1NC(=O)C1CCCCC1 2.37%
O=C(Nc1cccc(S(=O)(=O)C(F)(F)F)c1)c1ccccc1NC(=O)C1CCCCC1 -2.51%
COc1cccc(C(=O)Nc2ccccc2C(=O)Nc2cccc(C(F)(F)F)c2)c1 1.57%
CCOc1ccccc1C(=O)Nc1ccccc1CNc1cccc(S(=O)(=O)C(F)(F)F)c1 2.87%
O=C(Nc1cccc(C(F)(F)F)c1)c1ccccc1NC(=O)C1CCCCC1 1.32%
O=C(Nc1cccc(-c2ccccc2)c1)c1ccccc1NC(=O)C1CCCCC1 -3.61%
O=C(Nc1ccccc1C(=O)Nc1cccc(C(F)(F)F)c1)c1ccccc1 66.3%
O=C(Cc1ccccc1)Nc1ccccc1C(=O)Nc1cccc(C(F)(F)F)c1 -1.24%
COc1cccc(OC)c1C(=O)Nc1ccccc1C(=O)Nc1cccc(C(F)(F)F)c1 -1.17%
O=C(Nc1cccc(S(=O)(=O)C(F)(F)F)c1)c1ccccc1NC(=O)c1ccccc1OCC(F)(F)F 1.49%
O=C(Nc1cccc(Cl)c1)c1ccccc1NC(=O)C1CCCCC1 -5.01%
CCOc1ccccc1C(=O)NCCC(=O)Nc1cccc(S(=O)(=O)C(F)(F)F)c1 3.4%
COc1ccccc1C(=O)Nc1ccccc1C(=O)Nc1cccc(SC(F)(F)F)c1 -3.98%
CCOc1ccccc1C(=O)Nc1ccccc1C(=O)Nc1cccc(S(=O)(=O)C(F)(F)F)c1 -0.766%
O=C(Nc1cccc(C(F)(F)F)c1)c1ccccc1NC(=O)C1CCC1 8.48%
O=C(Nc1cccc(C(F)(F)F)c1)c1ccccc1NC(=O)C1CCCCCC1 3.2%

— PubChem BioAssay AID602262 (National Center for Advancing Translational Sciences (NCATS), 2012)
